Hits are enriched below; roughly 2.6% of the tested compounds scored in any of these assays.
ABHD5-PLIN5 inh: blocks binding of human ABHD5 to perilipin-5 | hit rate 0.78% among 360,000 | AID 602281 | Q00G26+Q8WTS1 | Split G. princeps luciferase complementation, luminescence, 4 h | inhibition, % at 4 µM;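 active means inhibition above the mean inhibition across every tested compound plus 3 SD, cut at about 22% in these data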
Rce1 inh: blocks yeast Ras-converting enzyme | yeast membranes, quenched prenylated peptide cleavage fluorescence | calls only | hit rate 0.27% among 290,000 | AID 2563;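 active means fall in fluorescence gain of 50% or more versus controls, with final raw signal at or below 3038400; inconclusive means same 50% fall but final raw signal above 3038400; inactive means fall in fluorescence gain under 50%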
Target sequence (Q03530 whole entry, looked up): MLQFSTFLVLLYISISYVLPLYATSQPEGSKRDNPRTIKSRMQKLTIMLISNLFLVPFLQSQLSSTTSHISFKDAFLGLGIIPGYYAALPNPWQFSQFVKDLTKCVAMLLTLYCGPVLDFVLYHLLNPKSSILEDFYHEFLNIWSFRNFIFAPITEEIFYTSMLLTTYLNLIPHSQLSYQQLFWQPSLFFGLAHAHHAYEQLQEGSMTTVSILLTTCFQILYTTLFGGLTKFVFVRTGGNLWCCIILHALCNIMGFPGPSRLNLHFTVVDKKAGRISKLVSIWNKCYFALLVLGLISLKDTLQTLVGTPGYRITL
Platelet DG rel: modulates dense granule release in human platelets. human platelet-rich plasma, SFLLRN dense granule ATP release, luminescence. inhibition, %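 (compounds screened at 7.5 µM in platelet-rich plasma)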. hit rate 0.22% among 300,000. AID 1663;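 active means mean replicate score, as percent of positive control, at or above 50; inconclusive means mean below 50 but at least one replicate at or above 50; inactive means mean and every replicate below 50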
Exocytosis inh: lytic granule exocytosis inhibition | TALL-104 LAMP-1 surface exposure, flow cytometry; cells stimulated with thapsigargin and PMA | inhibition, % at 10 µM | hit rate 0.66% among 360,000;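 active means inhibition above about 55%, limit read from the data; inconclusive means no clear call, values can overlap the other calls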
M18AAP inhibitor: blocks P. falciparum M18 aspartyl aminopeptidase; inhibition, % at 7.35 µM; hit rate 1.2% among 290,000; recombinant PfM18AAP, H-Glu-NHMec fluorogenic cleavage; AID 1822;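 active means inhibition above the campaign mean inhibition over all tested compounds plus 3 SD, cut at about 28% in these data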
Exocytosis CP01: lytic granule exocytosis inhibition; hit rate 11% among 1,500; AID 651954; TALL-104 cells, LAMP-1 externalization, flow cytometry; stimulated with PMA plus thapsigargin; inhibition, % at 10 µM; shares compounds with Exocytosis inh; in the data active means inhibition above about 60%
Hits are given with their value; n = inactive; u = inconclusive; x = no result given.

SMILES | ABHD5-PLIN5 inh | Rce1 inh | Platelet DG rel | Exocytosis inh | M18AAP inhibitor | Exocytosis CP01
O=C1C=C(Nc2ccc(Cl)cc2)CC(c2ccc(Cl)cc2)C1 (stereo not given) | n | n | n | n | n | x
COc1ccc(N2CCN(c3ncnc4scc(-c5ccc(C)cc5)c34)CC2)cc1 | n | x | n | 80 | n | n
O=C(NCC1(c2ccccc2)CCCC1)c1ccccc1Br | n | n | n | n | n | x
CN(CC(=O)NCCc1ccc(F)cc1)Cc1ccc(Br)cc1 | n | n | n | 69.8 | n | n
Cc1onc(-c2ccccc2)c1C(=O)c1c[nH]c(C(=O)NCCCN2CCOCC2)c1 | n | n | n | n | n | x
COc1cc(Sc2ccc(C)cc2)c(OC)cc1N | n | n | n | 93.7 | n | n
Nc1nc(SCc2ccccc2)n[nH]1 | n | n | n | n | n | x
CN(c1ccccc1)S(=O)(=O)c1ccc2ccccc2c1 | n | n | n | 65.3 | n | n
O=C(CN1C(=O)/C(=C/c2ccc(C(F)(F)F)cc2)Sc2ccccc21)NCCCN1CCOCC1 | n | n | n | n | n | x
C(=N\Nc1nc(-c2ccccc2)cs1)/c1ccncc1 | n | n | n | n | n | x
O=C(O)c1cccc(CN2C(=O)SC(Nc3ccccc3)C2=O)c1 (stereo not given) | n | n | n | n | n | x
COc1ccc(OC)c(NC(=O)Nc2ccc(O)c3ccccc23)c1 | n | n | n | 82 | x | n
Cc1cc(C)c(NS(=O)(=O)c2ccc3c(c2)oc(=O)n3C)c(C)c1 | n | x | x | n | x | x
O=C(CSc1ccccn1)Nc1nncs1 | n | n | n | n | n | x
C=CCNc1nc(NCc2ccc(N(C)C)cc2)c2sc(-c3ccccc3)cc2n1 | n | x | x | 75 | x | 93
COc1ccc(OCC(=O)Nc2cc(OC)ccc2N2CCCCC2)cc1 | n | n | n | 67 | n | n
Cc1ccc(N(CC(=O)NC2CCCCC2)C(=O)Cn2nnc(-c3ccc(C)o3)n2)cc1 | n | n | n | n | n | x
O=C(CSc1ccc2nnc(-c3ccccn3)n2n1)Nc1ccc(F)cc1F | n | n | n | n | n | x
CC(NCc1cc(Br)ccc1OCC(N)=O)C12CC3CC(CC(C3)C1)C2 (stereo not given) | n | n | n | 58.6 | n | n
COc1ccc(N(CC(=O)NCCSc2ccccn2)S(=O)(=O)c2ccccc2)c(OC)c1 | n | n | n | 65 | n | 101
CCCCCCNC(=O)CC(c1ccccc1)c1cc(Br)ccc1O (stereo not given) | n | n | n | 66 | n | n
COc1ccc(C(C(=O)NCc2ccccc2)N(C(=O)c2snc(C(N)=O)c2N)c2ccccc2OC)cc1 (stereo not given) | n | n | n | 65 | n | n
COc1ccc(Cc2nnc(NC(=O)Nc3ccc(C)cc3)s2)cc1OC | n | n | n | 65.1 | n | n
CC1(C)CC(=O)C2=C(C1)N(CC1CCCO1)C(=O)NC2(C(F)(F)F)C(F)(F)F (stereo not given) | n | n | n | n | n | x
COc1ccc(-c2noc(CCC(=O)NCCc3ccccc3)n2)cc1 | n | n | n | n | n | x
SMILES | ABHD5-PLIN5 inh | Rce1 inh | Platelet DG rel | Exocytosis inh | M18AAP inhibitor | Exocytosis CP01
COc1ccccc1NC(=O)c1ccccc1Oc1ccccc1 | n | n | n | 67.5 | n | n
CSc1ccc(/C=C/C(=O)c2ccc(NC(=O)Cc3ccccc3)cc2)cc1 | n | n | n | n | n | x
O=C1NC[C@H](CCCCN2C[C@H](Cc3ccccc3)N(CCc3ccccc3)C(=O)C2=O)N(CCc2ccc(O)cc2)C1=O | n | x | x | n | x | x
Cc1ccccc1CN1C(=O)/C(=C\c2ccc(C(=O)NCCN3CCOCC3)cc2)Sc2ccccc21 | n | n | n | n | n | x
CCC1CCC(N2CCN(c3ccc([N+](=O)[O-])cc3)CC2)CC1 (stereo not given) | n | n | n | 74 | n | n
Cc1ccc2nc(NC(=O)Cc3cccs3)sc2c1 | n | n | n | n | n | x
CCn1c2c(c3cc(OCC(C)C)ccc31)CCCC2=O | n | n | n | 57.8 | n | n
Cc1csc(SCC(=O)Nc2cccc3nsnc23)n1 | n | x | x | n | n | x
CCOC(=O)C1(CCOc2ccccc2)CCN(Cc2ccc(O)c(OCC)c2)CC1 | n | n | n | 80.9 | n | n
COc1ccc(N/C=C/C(=O)c2cc(OC)c(OC)c(OC)c2)cc1 | n | n | n | 57.0 | n | n
CC(=O)Nc1ccc(NC(=O)CSc2nc(=O)n(Cc3ccncc3)c3c2CCC3)cc1 | n | n | n | n | x | x
Cc1nc(C(=O)NCc2ccccc2)sc1C1(C)CC(c2cccc([N+](=O)[O-])c2)=NO1 (stereo not given) | n | n | n | 59 | x | n
CCN(CC)S(=O)(=O)c1ccc(OC)c(NC(=O)c2ccc([N+](=O)[O-])cc2)c1 | n | n | n | n | n | x
CCN(CC)S(=O)(=O)c1ccc(S(=O)(=O)N2CCC(N3CCCCC3)CC2)cc1 | n | n | n | 62.1 | n | n
CC(C)Cn1c(SCC(=O)N2CCN(S(=O)(=O)c3ccccc3)CC2)nc2ccccc21 | n | n | n | n | n | x
O=C1CC(Cc2ccccc2)C(=O)N1CCc1ccc2c(c1)OCO2 (stereo not given) | n | n | n | 76.5 | n | n
CCn1cc(CN2CCc3c([nH]c4ccccc34)C2c2cccc(OC)c2OC)c(C)n1 (stereo not given) | n | n | n | 59.1 | n | n
COc1cc(CNn2cn[nH]c2=S)cc(Cl)c1OCc1ccccc1 | n | n | n | n | n | x
Nc1ccc(-c2nc3ccc(N)cc3o2)cc1 | n | u | n | 63.2 | n | n
Cc1ccc(-c2cc(C(=O)Nc3ccccc3C)c3ccccc3n2)o1 | n | n | n | 82 | n | n
CCCN(S(=O)(=O)c1ccccc1F)S(=O)(=O)c1ccccc1Br | n | n | n | 57 | n | n
Cc1ccc(C(=O)NC(=S)NNC(=O)COc2ccccc2C)cc1 | n | n | n | n | n | x
COC(C/C=C\[C@@H](O)[C@@H](C)OCc1ccccc1)OC | n | n | n | n | x | x
COc1cccc(-c2nc(NCc3ccccc3)c3ccccc3n2)c1O | n | n | n | 64.5 | n | n
O=C(COC(=O)[C@H](Cc1c[nH]c2ccccc12)NC(=O)c1ccc(Cl)cc1)Nc1ccc2c(c1)OCO2 | n | n | n | 69 | n | 78
SMILES | ABHD5-PLIN5 inh | Rce1 inh | Platelet DG rel | Exocytosis inh | M18AAP inhibitor | Exocytosis CP01
CC(=O)N1C[C@H]2CON(C)[C@H]2C[C@H]1c1cccc(-c2ccccc2)c1 | n | x | x | n | x | x
Cc1ccc(C(=O)Nc2ncn[nH]2)cc1 | n | n | n | n | n | x
Cc1ccc(N(CC(=O)N2CCCCCC2)S(C)(=O)=O)c(C)c1 | n | x | x | n | x | x
COC(=O)[C@@]1(Cc2ccc(F)cc2)[C@H]2c3cc(C(=O)N(C)C)n(CCF)c3C[C@H]2CN1C(=O)c1ccccc1 | n | x | x | n | x | x
c1ccc(Nc2nc(-c3ccccc3)nc3ccccc23)cc1 | n | n | n | n | n | x
Cn1c(CSc2nc3ccccc3s2)nc2ccccc21 | n | n | n | n | n | x
COc1cccc(-c2nc(NC3CCCC3)c3ccccc3n2)c1O | n | n | n | 77.9 | n | n
COc1ccc(CNC(=O)COC(=O)[C@H](Cc2c[nH]c3ccccc23)NC(=O)c2cccs2)cc1 | n | n | n | 58 | n | n
CC(C)(C)n1nnnc1C(c1cccs1)N(Cc1ccccc1)Cc1ccco1 (stereo not given) | n | n | n | 78 | n | n
COc1ccccc1N(CC(=O)Nc1ccc(Cc2ccncc2)cc1)S(=O)(=O)c1ccccc1 | n | n | n | 66 | n | n
O=S(=O)(c1ccc(Br)s1)N1CCN(c2ccc(F)cc2)CC1 | n | n | n | 66.1 | n | n
N#C/C(=C\Nc1ccc(F)c(Cl)c1)S(=O)(=O)c1ccccn1 | n | n | n | n | n | x
CCSc1nnc(N2C(=O)CC(c3ccsc3)C3=C2CC(C)(C)CC3=O)s1 (stereo not given) | n | n | n | n | n | x
